Bioassay records deposited in PubChem by several laboratories.
The list is not random: actives were taken first. Their share in the collection is about 4.1%.
LMP1 NFkB inh = EBV LMP1-driven NF-kappaB luciferase reporter inhibitors, primary screen, cell-based, luminescence, single point; inhibition, % at 12.5 µM; LMP1-induced NF-kappaB luciferase reporter cells; actives 0.69% (n = 350,000); in the data active means inhibition above about 41%; inconclusive means no clear call, values can overlap the other calls;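 further: 0% = neutral control wells and 100% = reference inhibitor control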
MITF TRPM1 inh = inhibitors of MITF-dependent TRPM1 promoter reporter, primary screen, cell-based, SK-MEL-5, single point, luciferase. inhibition, % at 12.5 µM. actives 0.83% (n = 330,000). SK-MEL-5 TRPM1 promoter luciferase, 24 h;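 active means mean inhibition across replicates of 60% or more, whatever share of single replicates reaches that level; inconclusive means some that reach 60%, reason not given; inactive means mean inhibition across replicates below 60%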
Peg3 prom inh-1 = Peg3 promoter-driven luciferase inhibitors, primary screen, cell-based, HeLa, luciferase luminescence; HeLa PEG-Prom luciferase reporter, overnight; inhibition, % at 20 µM; actives 1.7% (n = 360,000); AID 588405, 2011;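 active means inhibition of at least 50% at 20 µM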
Shn3 3UTR inh = reduction of Shn3 3'UTR firefly luciferase signal, primary screen, Schnurri-3 inhibitor project, cell-based, Clone20 osteoblasts, set 2; Clone20 osteoblast Shn3 3'UTR firefly luciferase, 24 h; inhibition, % at 12.5 µM; actives 0.52% (n = 360,000); AID 588674, 2011;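 active means mean inhibition of at least 75% with every replicate also reaching 75%; inconclusive means mean inhibition at least 75% but some replicate below; inactive means mean inhibition below 75%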;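 further: 0% = median of neutral control wells and 100% = pilot-screen positive control compound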
TROY NFkB inh = inhibitors of TROY-driven NF-kB signaling, primary screen, Q293 LMP1-TROYcd cells, NF-kB luciferase, uHTS; Q293 LMP1-TROYcd NF-kB luciferase reporter, 4 h; actives 0.98% (n = 360,000); AID 1347056, 2019; inhibition, % at 10 µM;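 active means compounds whose plate-normalised and pattern-corrected inhibition of the luciferase reporter signal at the single screening dose is 50% or more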
TWEAK-Fn14 inh = inhibitors of TWEAK-Fn14 signaling, primary screen, luciferase reporter cells, uHTS | TWEAK-stimulated Fn14 reporter cells, luciferase luminescence, 8 h | inhibition, % at 10 µM | actives 2% (n = 360,000) | AID 1159606, 2016; in the data active means inhibition above about 50%
Peg3 prom inh-2 = Peg3 promoter reporter inhibitors, retest, confirmation, cell-based, HeLa, luciferase reporter, single concentration. HeLa PEG-Prom luciferase reporter, luminescence, overnight. shares compounds with Peg3 prom inh-1. AID 602417, 2012. actives 84% (n = 1,300). inhibition, % at 20 µM;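 active means at 20 µM dose, 40% or more inhibition averaged across four replicates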
An asterisk follows results filed as active; ? = inconclusive; · = not tested or not shown.

SMILES | LMP1 NFkB inh | MITF TRPM1 inh | Peg3 prom inh-1 | Shn3 3UTR inh | TROY NFkB inh | TWEAK-Fn14 inh | Peg3 prom inh-2
COc1ccccc1-c1oc2ccccc2c1C#CC1(O)CCCCC1 | -16 | -10 | 5 | -9 | 6 | -2 | ·
CCOc1cc(/C=N/N=C(N)N)ccc1OCc1ccc(Cl)cc1 | 5 | 90* | 99* | 95* | -14 | 10 | 97*
CC(=O)OCC(=O)[C@H]1CC[C@H]2[C@@H]3CCC4=CC(=O)CC[C@]4(C)[C@H]3CC[C@]12C | 1 | 7 | 15 | -63 | 8 | -4 | ·
CC(Sc1nc2ncc(Cl)cc2[nH]1)C(=O)Nc1ccc(C(N)=O)cc1 (configuration not stated) | 9 | 13 | -1 | 1 | -6 | 4 | ·
CCOC(=O)C1CCCN(c2c(N3CCC(N4CCCCC4)CC3)c(=O)c2=O)C1 (configuration not stated) | -11 | · | 4 | 1 | -9 | -1 | ·
Cc1cc(C)c2sc(N(CCCN(C)C)C(=O)c3ccc(S(=O)(=O)N(C)C4CCCCC4)cc3)nc2c1 | -6 | 90* | 107* | 1 | -24 | -39 | 98*
Cc1ccccc1OC1C(=O)N(Cc2ccc3c(c2)OCO3)C1c1sccc1C (configuration not stated) | 3 | 5 | 34 | 71 | 24 | -13 | ·
O=C(Nc1ccc(F)c(Cl)c1)c1cc(C2CCCCN2C(=O)c2ccc(Cl)cc2)on1 (configuration not stated) | · | · | 16 | 10 | 8 | 14 | ·
Cc1cc(OCC(O)CN2CCN(c3ccccn3)CC2)cc(C)c1Cl (configuration not stated) | -8 | -14 | 4 | -9 | 10 | -8 | ·
O=C(NN=Cc1c(F)c(F)c(F)c(F)c1F)c1ccc(NS(=O)(=O)c2cccs2)cc1 | 0 | -3 | 57* | 16 | 0 | 44 | 37
COc1cc2c(cc1OC)C(SC)=NC1(CCCC1)C2 | 3 | 87* | 64* | 15 | -10 | 12 | -30
Cc1ccc(NC(=O)CSc2ncccn2)cc1S(=O)(=O)N1CCCCC1 | -7 | 3 | 14 | 14 | -11 | 1 | ·
C=CCOC(=O)C1=C[C@H](C2CC2)[C@@H](CCCO)[C@H](OCC)O1 | 4 | 3 | 5 | -16 | 4 | -2 | ·
O=C1c2ccccc2C(=O)N1Cc1cc(-c2ccc(Cl)cc2)no1 | -4 | -5 | -27 | -9 | -22 | -24 | ·
COc1ccc(-c2cc(C(=O)NC(Cc3cc4ccccc4[nH]3)C(=O)O)c(C)o2)cc1OC (configuration not stated) | -23 | -3 | -53 | 6 | 4 | -9 | ·
CC1CCCCN1C(=O)CSc1nnc2c(n1)[nH]c1ccc(F)cc12 (configuration not stated) | 9 | -8 | -44 | -32 | -11 | 17 | ·
Cc1c(-c2ccc(Cl)cc2Cl)nc2ccccc2c1C(=O)NCCN1CCOCC1 | -2 | -16 | 4 | 12 | -16 | 12 | ·
CC(C)(C)OC(=O)CC(S(=O)(=O)c1ccccc1)S(=O)(=O)c1ccccc1 | -4 | · | 82* | 59 | 2 | 31 | 97*
COc1ccccc1CNC(=O)COC(=O)Cc1ccc(Cl)cc1 | -4 | -5 | 21 | 7 | -1 | -1 | ·
COc1ccc(CN(C)Cc2nc3scc(-c4ccccc4)c3c(=O)[nH]2)cc1OC | -4 | 11 | 9 | 6 | -6 | -40 | ·
c1cncc(-c2nc(NCc3ccc4c(c3)OCO4)c3ccccc3n2)c1 | -4 | -5 | 28 | -20 | 20 | -6 | ·
O=C(COC(=O)/C=C/c1ccc(F)cc1)Nc1ccc2[nH]c(=O)[nH]c2c1 | -3 | -7 | 5 | -4 | -14 | 15 | ·
CCOC(=O)CN1C(=O)C(Sc2n[nH]c(-c3ccc(O)cc3)n2)CCc2ccccc21 (configuration not stated) | -11 | 10 | 28 | 28 | 5 | -2 | ·
N/C(=N\OC(=O)c1ccc([N+](=O)[O-])cc1Cl)c1ccccn1 | 56* | 56 | 50* | 17 | 67* | 94* | 21
O=C(CNC(=O)C(c1ccccc1)c1ccccc1)N/N=C\c1cccc(O)c1 | -8 | 8 | 2 | -4 | 5 | 7 | ·
SMILES | LMP1 NFkB inh | MITF TRPM1 inh | Peg3 prom inh-1 | Shn3 3UTR inh | TROY NFkB inh | TWEAK-Fn14 inh | Peg3 prom inh-2
Cc1ccc(-c2nn3c(-c4ccco4)nnc3c3ccccc23)cc1S(=O)(=O)NCC1CCCO1 (configuration not stated) | -6 | 4 | 56* | 22 | 0 | 19 | 32
CC(=O)NC(c1ccccc1)c1cc([N+](=O)[O-])c2cccnc2c1O (configuration not stated) | 2 | 14 | 61* | -11 | 19 | 36 | 63*
CCc1ccccc1N(CC)C(=O)C1CCN(c2ncnc3c2nc2n3CCCCC2)CC1 | 2 | 38 | 56* | 11 | 10 | -13 | 37
CC(=O)c1ccccc1-c1csc2ncnc(Sc3nnnn3C)c12 | -46 | 6 | 54* | -14 | -11 | 33 | 7
Cc1cc(C(=O)COc2ccccc2C(N)=O)c(C)n1CC1CCCO1 (configuration not stated) | 20 | 5 | -52 | 73 | 4 | 15 | ·
O=C(NC1=NCCS1)C1COc2ccccc2O1 (configuration not stated) | 71* | 80* | 106* | 80 | 86* | 106* | 82*
N#C/C(=C\c1cccc([N+](=O)[O-])c1)C(=O)NCc1ccc(Cl)cc1 | 8 | 53 | 111* | 82 | -16 | 9 | 96*
CC1=CC(C)[C@H](/C=N/n2c(=O)[nH]c3c([nH]c4ccc(Br)cc43)c2=O)C(C)C1 (some centres not stated) | -81 | -2 | 93* | 6 | 21 | 14 | 55*
NCCCNc1nc(N)c([N+](=O)[O-])c(NC2CCCCC2)n1 | -12 | 74* | 67* | 75 | 43 | 38 | 80*
COc1ccc(C(=O)N/N=C\c2coc3ccc(Cl)cc3c2=O)cc1 | 3 | 10 | -2 | -4 | 11 | 30 | ·
CCC(C)Oc1cc(-c2ccnc(Nc3cccc(Cl)c3)n2)ccn1 (configuration not stated) | -105 | 20 | 100* | -31 | 44 | 91* | 92*
COCCn1c(C)cc(C(=O)COc2ccc(C)nc2[N+](=O)[O-])c1C | 45* | 36 | 66* | 58 | 9 | 11 | 72*
COc1cc(C(=O)NCCc2c[nH]c3ccccc23)ccc1OCc1c(C)noc1C | 3 | -1 | 63* | -11 | 21 | 14 | 18
CN(C)c1ccc(/C=C(\C#N)c2ccccn2)cc1 | 60* | 68* | 78* | 45 | 74* | 94* | 49*
